The text below walks through data of PubChem BioAssay (EPA / NIEHS).

Calls of active or inactive are those of the source. How the source made its calls: active means hit-call score of the fitted dose curve at least 0.9, where 1 is the maximum; inactive means score below 0.9.

The nature of test [1]: ATG_GLI_CIS: Attagene CIS-FACTORIAL HepG2 Assay for human Zinc Finger Protein GLI1 (AID 2282945). Particulars: HepG2, Attagene cis-factorial reporter mRNA, GLI element; actives raise or lower the signal. The essentials:
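HepG2 cells transiently transfected with cis-promoter multiplexed reporter units report endogenous transcription factor activity. After 24 h chemical exposure, reporter mRNA was quantified by RT-PCR, 6-FAM labelling, HpaI digestion and capillary electrophoresis, with bidirectional fitting against DMSO.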

The target of test [2] is Bile acid receptor (Homo sapiens) (UniProt Q96RI1). Put plainly: ATG_IR1_CIS: Attagene CIS-FACTORIAL HepG2 Assay for human Nuclear Receptor Subfamily 1 Group H Member 4 (NR1H4), IR1 submotif (AID 2282946). Particulars: IR1 reporter transcription, actives raise or lower the signal. The essentials:
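Readout: reporter transcript levels by RT-PCR with fluorescent capillary electrophoresis, from HepG2 cells transiently transfected with multiplexed cis-regulated reporters and dosed 24 h. Gain- or loss-of-signal fitted versus DMSO negative control.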

Test [3] in a line: ATG_GRE_CIS: Attagene CIS-FACTORIAL HepG2 Assay for human Glucocorticoid Response Elements (GRE) (AID 2282947). To be noted: HepG2 GRE cis-reporter, Attagene multiplex mRNA; actives raise or lower the signal. The gist of the method: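 HepG2, transient cis-reporter transfection, 24 h. Reporter mRNA: RT-PCR then CE, fluorescence. Fit both directions vs DMSO.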
Test [4] in a line: ATG_M_32_CIS: Attagene CIS-FACTORIAL HepG2 Assay for M32 Transcription Factor (Internal Marker) (AID 2282949).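 Further: background control marker of the multiplexed CIS panel rather than a real target.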 Particulars: HepG2 Attagene cis-factorial M32 reporter, mRNA; actives raise or lower the signal. The gist of the method:
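Using DMSO as baseline, bidirectional curve fits were applied to reporter mRNA signals. These came from transiently transfected HepG2 cells exposed for 24 h, with RNA analysed by RT-PCR, FAM primer extension, HpaI digestion and CE.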

Test [5] in a line: ATG_M_06_CIS: Attagene CIS-FACTORIAL HepG2 Assay for M06 Transcription Factor (Internal Marker) (AID 2282950). Particulars: HepG2 Attagene CIS-FACTORIAL M06 internal marker reporter; actives raise or lower the signal. The essentials: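 HepG2 cells transiently transfected with cis-regulated multiple reporter transcription units were exposed to chemical for 24 h; reporter mRNA was quantified by RT-PCR, 6-FAM primer labelling, HpaI digestion and capillary electrophoresis, fitted bidirectionally against DMSO.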

In test [6] the target is Hepatocyte nuclear factor 6 (Homo sapiens) (UniProt Q9UBC0). Kind of test: ATG_HNF6_CIS: Attagene CIS-FACTORIAL HepG2 Assay for human Hepatocyte Nuclear Factor 6 (HNF6) (AID 2282952). To be noted: HepG2 Attagene cis-factorial HNF6 reporter transcription; actives raise or lower the signal. The gist of the method:
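Readout: fluorescent reporter-transcript fragments resolved by capillary electrophoresis after RT-PCR, reflecting endogenous factor activity in transfected HepG2. Exposure 24 h. Gain or loss of signal fitted bidirectionally against DMSO.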

Test [7] addresses Heat shock factor protein 1 (Homo sapiens) (UniProt Q00613). Put plainly: ATG_HSE_CIS: Attagene CIS-FACTORIAL HepG2 Assay for human Heat Shock Transcription Factor 1 (HSE) (AID 2282953). To be noted: HepG2 HSE cis-reporter, Attagene RNA transcription; actives raise or lower the signal. The essentials:
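HepG2 cells transiently transfected with multiple reporter transcription units under cis-regulatory promoter control, measuring endogenous transcription factor activity. After 24 h chemical exposure, reporter mRNA quantified by RT-PCR, fluorescent labelling, HpaI digestion and capillary electrophoresis; bidirectional fit versus DMSO.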

The nature of test [8]: ATG_MRE_CIS: Attagene CIS-FACTORIAL HepG2 Assay for human Metal Responsive Element (MRE) (AID 2282954). Particulars: HepG2 MRE cis-reporter transcription, Attagene multiplex; actives raise or lower the signal. The gist of the method:
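Readout: capillary electrophoresis of 6-FAM-labelled, HpaI-digested RT-PCR reporter products. System: HepG2 cells carrying transient multiplexed cis reporters, dosed 24 h. Analysis: bidirectional fit, DMSO baseline.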

A short description of test [9]: ATG_PBREM_CIS: Attagene CIS-FACTORIAL HepG2 Assay for human Phenobarbital-responsive Enhancer Module (PBREM) (AID 2282955). Particulars: HepG2 PBREM cis-reporter, Attagene multiplexed transcription; actives raise or lower the signal. The gist of the method:
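After a 24 h incubation with test chemical, transfected HepG2 cells yield total RNA; reporter-specific RT-PCR products are fluorescently labelled, HpaI-digested and resolved by capillary electrophoresis against ROX size standards.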

Test [10] has as its target Paired box protein Pax-6 (Homo sapiens) (UniProt P26367). Put plainly: ATG_Pax6_CIS: Attagene CIS-FACTORIAL HepG2 Assay for human Paired Box 6 (PAX6) (AID 2282956). To be noted: HepG2 CIS-FACTORIAL PAX6 reporter transcription, RNA readout; actives raise or lower the signal. The essentials: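 DMSO-referenced bidirectional fits of reporter mRNA fluorescence; HepG2 with transient cis-promoter MRTUs, 24 h post-dose, RT-PCR plus capillary electrophoresis detection.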

Test [11] can be described thus: ATG_PXRE_CIS: Attagene CIS-FACTORIAL HepG2 Assay for human Pregnane X Receptor Element (PXRE) (AID 2282957). Particulars: HepG2 Attagene CIS-FACTORIAL PXRE reporter, mRNA; actives raise or lower the signal. The gist of the method:
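Read-out: fluorescence of reporter-specific RT-PCR products resolved by capillary electrophoresis, fitted bidirectionally relative to DMSO. Human HepG2 liver cells carried transfected cis-promoter reporter units and were exposed to chemicals for 24 h.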

A short description of test [12]: ATG_PPRE_CIS: Attagene CIS-FACTORIAL HepG2 Assay for human Peroxisome Proliferator-activated Response Element (PPRE) (AID 2282958). Particulars: HepG2 PPRE cis-element reporter, Attagene transcription factor profiling; actives raise or lower the signal. The gist of the method:
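Multiplexed reporter transcription units under cis-regulatory promoters were transfected into HepG2 cells to capture endogenous factor activity. A 24 h incubation preceded RNA isolation and fluorescent RT-PCR fragment analysis.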

The nature of test [13]: ATG_RORE_CIS: Attagene CIS-FACTORIAL HepG2 Assay for human RAR-related Orphan Receptor Element (RORE) (AID 2282959). To be noted: HepG2 Attagene cis-factorial RORE reporter, mRNA; actives raise or lower the signal. The gist of the method: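 Fluorescence intensity of reporter-specific cDNA fragments, separated by capillary electrophoresis, gives the signal. Source: HepG2 liver cells transiently transfected with cis-element reporters and exposed 24 h; DMSO-normalized bidirectional fit.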

Test [14] can be described thus: ATG_Sox_CIS: Attagene CIS-FACTORIAL HepG2 Assay for human SRY-box transcription factor (SOX) (AID 2282960). Particulars: HepG2 Attagene cis-factorial SOX reporter, mRNA; actives raise or lower the signal. The gist of the method: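 After 24 h of chemical treatment, transfected HepG2 reporter cells are lysed for total RNA. Transcript levels come from RT-PCR with labelled primer extension and capillary electrophoresis, analysed bidirectionally versus DMSO.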

Test [15] concerns the target Transcription factor Sp1 (Homo sapiens) (UniProt P08047). Kind of test: ATG_Sp1_CIS: Attagene CIS-FACTORIAL HepG2 Assay for human Specificity Protein 1 (Sp1) (AID 2282961). Particulars: HepG2 Sp1 cis-reporter transcription, actives raise or lower the signal. The essentials:
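Sp1-driven reporter mRNA, read as capillary electrophoresis fluorescence after RT-PCR, in transiently transfected HepG2 cells dosed for 24 h; signal change in either direction relative to DMSO.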

Test [16] is described as follows: ATG_SREBP_CIS: Attagene CIS-FACTORIAL HepG2 Assay for human Sterol Regulatory Element Binding (SREBP) (AID 2282962). To be noted: HepG2 Attagene cis-factorial SREBP reporter, mRNA; actives raise or lower the signal. The essentials: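 In this cis-format assay, HepG2 liver cells express reporters controlled by promoter elements responsive to native transcription factors. Exposure lasts 24 h; reporter mRNA fluorescence from capillary electrophoresis gives the signal, fitted bidirectionally against DMSO.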

The target in test [17] is Signal transducer and activator of transcription 3 (Homo sapiens) (UniProt P40763). Put plainly: ATG_STAT3_CIS: Attagene CIS-FACTORIAL HepG2 Assay for human Signal Transducer and Activator of Transcription 3 (STAT3) (AID 2282963). To be noted: HepG2, Attagene cis-factorial STAT3 reporter transcription; actives raise or lower the signal. The gist of the method:
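Uses human liver HepG2 transiently carrying cis-regulated reporter transcription units. Following 24 h dosing, reporter mRNA induction was detected by RT-PCR and capillary electrophoresis, analysed bidirectionally versus DMSO.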

The nature of test [18]: ATG_TA_CIS: Attagene CIS-FACTORIAL HepG2 Assay for human TA Basal Promoter (AID 2282964). To be noted: HepG2 Attagene CIS-factorial TA basal promoter reporter; actives raise or lower the signal. The gist of the method: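 HepG2 cells transiently transfected with multiplexed cis-promoter reporter units, dosed 24 h. Reporter mRNA measured by RT-PCR, 6-FAM labelling, HpaI digestion and capillary electrophoresis; bidirectional fit versus DMSO baseline, serving as background control.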

The nature of test [19]: ATG_ISRE_CIS: Attagene CIS-FACTORIAL HepG2 Assay for human Interferon Regulatory Factor 1 (IRF1) binding to an Interferon-Stimulated Response Element (ISRE) (AID 2282948). Particulars: HepG2 ISRE cis-reporter (Attagene), mRNA transcription readout; actives raise or lower the signal. The gist of the method: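 Uses HepG2 liver cells transfected with cis-regulated reporters and measures mRNA 24 h post-dosing through RT-PCR, primer-extension labelling and capillary electrophoresis, with DMSO as negative control.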

Test [20] has as its target Hypoxia-inducible factor 1-alpha (Homo sapiens) (UniProt Q16665). Put plainly: ATG_HIF1a_CIS: Attagene CIS-FACTORIAL HepG2 Assay for human Hypoxia Inducible Factor 1 (HIF1A) (AID 2282951). Particulars: HepG2 Attagene cis-factorial HIF1a reporter transcription; actives raise or lower the signal. The essentials: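 In this multiplexed cell assay, HepG2 cells bearing transfected cis reporters are dosed for 24 h and reporter mRNA is read by RT-PCR plus capillary electrophoresis; signal increases and decreases are both scored against DMSO.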

Hypoxia-inducible factor 1-alpha (Homo sapiens), sequence (Q16665 whole entry, looked up): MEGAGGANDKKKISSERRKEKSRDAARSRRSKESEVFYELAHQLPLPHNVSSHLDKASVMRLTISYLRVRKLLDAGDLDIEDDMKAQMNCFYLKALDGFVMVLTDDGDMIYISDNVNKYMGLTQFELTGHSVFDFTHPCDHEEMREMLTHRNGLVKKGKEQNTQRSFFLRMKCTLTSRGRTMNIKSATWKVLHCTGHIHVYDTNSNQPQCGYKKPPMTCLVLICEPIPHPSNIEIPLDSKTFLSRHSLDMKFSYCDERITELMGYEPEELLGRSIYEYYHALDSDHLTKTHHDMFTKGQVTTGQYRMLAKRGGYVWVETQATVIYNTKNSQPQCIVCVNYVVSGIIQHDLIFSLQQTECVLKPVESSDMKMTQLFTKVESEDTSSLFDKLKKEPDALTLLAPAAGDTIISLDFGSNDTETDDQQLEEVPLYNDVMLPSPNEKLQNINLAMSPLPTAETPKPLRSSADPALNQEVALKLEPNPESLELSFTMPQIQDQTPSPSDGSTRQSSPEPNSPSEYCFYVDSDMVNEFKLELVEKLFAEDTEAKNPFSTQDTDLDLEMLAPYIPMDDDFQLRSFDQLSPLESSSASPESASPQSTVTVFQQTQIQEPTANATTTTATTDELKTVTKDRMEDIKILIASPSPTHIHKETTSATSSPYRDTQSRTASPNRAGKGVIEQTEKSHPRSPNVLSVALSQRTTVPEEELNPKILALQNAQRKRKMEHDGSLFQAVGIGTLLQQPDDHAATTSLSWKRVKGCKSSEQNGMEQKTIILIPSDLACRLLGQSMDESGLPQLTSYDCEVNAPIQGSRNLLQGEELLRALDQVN
Paired box protein Pax-6 (Homo sapiens), sequence (P26367 whole entry, looked up): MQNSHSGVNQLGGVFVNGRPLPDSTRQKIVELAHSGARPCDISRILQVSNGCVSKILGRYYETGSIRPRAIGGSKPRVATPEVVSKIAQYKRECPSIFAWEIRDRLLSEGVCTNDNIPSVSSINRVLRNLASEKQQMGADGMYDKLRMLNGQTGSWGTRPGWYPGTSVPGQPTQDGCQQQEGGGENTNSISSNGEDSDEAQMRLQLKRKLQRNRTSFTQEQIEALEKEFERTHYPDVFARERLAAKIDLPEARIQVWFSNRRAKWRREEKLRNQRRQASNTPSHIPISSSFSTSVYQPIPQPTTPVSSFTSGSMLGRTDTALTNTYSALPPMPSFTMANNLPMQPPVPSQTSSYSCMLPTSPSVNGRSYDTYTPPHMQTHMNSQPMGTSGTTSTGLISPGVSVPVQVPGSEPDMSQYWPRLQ
Signal transducer and activator of transcription 3 (Homo sapiens), sequence (P40763 whole entry, looked up): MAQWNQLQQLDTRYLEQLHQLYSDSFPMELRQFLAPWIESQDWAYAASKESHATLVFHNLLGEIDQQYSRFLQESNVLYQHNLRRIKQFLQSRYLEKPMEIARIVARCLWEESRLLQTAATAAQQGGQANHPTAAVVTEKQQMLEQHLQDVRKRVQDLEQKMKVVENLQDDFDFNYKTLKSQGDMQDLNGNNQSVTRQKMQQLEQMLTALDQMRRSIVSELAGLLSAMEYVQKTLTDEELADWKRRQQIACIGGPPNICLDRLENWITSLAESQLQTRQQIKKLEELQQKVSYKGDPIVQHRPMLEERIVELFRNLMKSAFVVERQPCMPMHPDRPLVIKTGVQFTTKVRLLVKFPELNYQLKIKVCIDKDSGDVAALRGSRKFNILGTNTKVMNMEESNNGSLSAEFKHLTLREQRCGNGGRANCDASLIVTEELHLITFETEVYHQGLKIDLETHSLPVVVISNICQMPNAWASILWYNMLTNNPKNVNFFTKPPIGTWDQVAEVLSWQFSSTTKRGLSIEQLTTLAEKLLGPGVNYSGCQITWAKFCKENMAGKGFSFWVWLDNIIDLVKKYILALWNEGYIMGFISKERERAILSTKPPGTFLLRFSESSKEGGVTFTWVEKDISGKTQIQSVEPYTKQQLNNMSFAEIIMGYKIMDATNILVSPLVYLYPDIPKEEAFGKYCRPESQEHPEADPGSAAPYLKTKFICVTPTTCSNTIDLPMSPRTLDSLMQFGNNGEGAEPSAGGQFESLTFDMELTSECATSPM
Bile acid receptor (Homo sapiens), sequence (Q96RI1 whole entry, looked up): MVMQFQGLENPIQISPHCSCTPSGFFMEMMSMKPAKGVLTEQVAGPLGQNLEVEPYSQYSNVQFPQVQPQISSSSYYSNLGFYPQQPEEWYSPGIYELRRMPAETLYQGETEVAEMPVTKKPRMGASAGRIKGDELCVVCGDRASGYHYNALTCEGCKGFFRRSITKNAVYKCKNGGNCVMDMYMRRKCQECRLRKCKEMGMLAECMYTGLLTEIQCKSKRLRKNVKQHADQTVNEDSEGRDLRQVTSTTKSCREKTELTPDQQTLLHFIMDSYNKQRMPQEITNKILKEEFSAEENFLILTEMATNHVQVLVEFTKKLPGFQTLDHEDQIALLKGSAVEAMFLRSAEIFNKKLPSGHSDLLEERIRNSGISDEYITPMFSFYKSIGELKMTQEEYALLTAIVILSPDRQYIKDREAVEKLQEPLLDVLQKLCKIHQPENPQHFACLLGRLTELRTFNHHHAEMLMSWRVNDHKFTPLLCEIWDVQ
Heat shock factor protein 1 (Homo sapiens), sequence (Q00613 whole entry, looked up): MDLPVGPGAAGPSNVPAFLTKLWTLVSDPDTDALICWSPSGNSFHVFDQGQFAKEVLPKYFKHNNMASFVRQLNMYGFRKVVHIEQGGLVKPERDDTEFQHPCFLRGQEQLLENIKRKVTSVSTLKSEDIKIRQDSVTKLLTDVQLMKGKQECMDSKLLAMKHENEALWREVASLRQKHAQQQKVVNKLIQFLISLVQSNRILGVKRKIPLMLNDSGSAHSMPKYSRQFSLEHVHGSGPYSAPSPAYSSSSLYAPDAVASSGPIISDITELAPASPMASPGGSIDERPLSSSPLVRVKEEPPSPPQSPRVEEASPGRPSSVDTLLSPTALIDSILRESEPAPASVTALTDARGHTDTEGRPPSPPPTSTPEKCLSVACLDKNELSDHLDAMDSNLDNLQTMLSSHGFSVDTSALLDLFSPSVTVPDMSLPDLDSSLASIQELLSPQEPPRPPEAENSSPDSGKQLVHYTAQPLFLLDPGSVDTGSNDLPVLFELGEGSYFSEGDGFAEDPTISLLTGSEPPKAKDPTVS
Hepatocyte nuclear factor 6 (Homo sapiens), sequence (Q9UBC0 whole entry, looked up, the tested form may be a part): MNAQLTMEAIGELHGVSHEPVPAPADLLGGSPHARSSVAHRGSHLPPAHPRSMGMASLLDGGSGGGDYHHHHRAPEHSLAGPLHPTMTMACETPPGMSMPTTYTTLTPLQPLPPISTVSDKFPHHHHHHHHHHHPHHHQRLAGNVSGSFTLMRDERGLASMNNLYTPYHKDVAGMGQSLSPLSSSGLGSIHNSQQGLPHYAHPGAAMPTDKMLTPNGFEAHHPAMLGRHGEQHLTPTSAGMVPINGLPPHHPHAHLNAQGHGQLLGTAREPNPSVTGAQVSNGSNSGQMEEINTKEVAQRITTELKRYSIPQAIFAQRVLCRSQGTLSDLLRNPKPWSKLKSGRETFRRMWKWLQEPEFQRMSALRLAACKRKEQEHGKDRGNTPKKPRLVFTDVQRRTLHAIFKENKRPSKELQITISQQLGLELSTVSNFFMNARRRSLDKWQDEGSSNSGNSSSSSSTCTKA
Transcription factor Sp1 (Homo sapiens), sequence (P08047 whole entry, looked up): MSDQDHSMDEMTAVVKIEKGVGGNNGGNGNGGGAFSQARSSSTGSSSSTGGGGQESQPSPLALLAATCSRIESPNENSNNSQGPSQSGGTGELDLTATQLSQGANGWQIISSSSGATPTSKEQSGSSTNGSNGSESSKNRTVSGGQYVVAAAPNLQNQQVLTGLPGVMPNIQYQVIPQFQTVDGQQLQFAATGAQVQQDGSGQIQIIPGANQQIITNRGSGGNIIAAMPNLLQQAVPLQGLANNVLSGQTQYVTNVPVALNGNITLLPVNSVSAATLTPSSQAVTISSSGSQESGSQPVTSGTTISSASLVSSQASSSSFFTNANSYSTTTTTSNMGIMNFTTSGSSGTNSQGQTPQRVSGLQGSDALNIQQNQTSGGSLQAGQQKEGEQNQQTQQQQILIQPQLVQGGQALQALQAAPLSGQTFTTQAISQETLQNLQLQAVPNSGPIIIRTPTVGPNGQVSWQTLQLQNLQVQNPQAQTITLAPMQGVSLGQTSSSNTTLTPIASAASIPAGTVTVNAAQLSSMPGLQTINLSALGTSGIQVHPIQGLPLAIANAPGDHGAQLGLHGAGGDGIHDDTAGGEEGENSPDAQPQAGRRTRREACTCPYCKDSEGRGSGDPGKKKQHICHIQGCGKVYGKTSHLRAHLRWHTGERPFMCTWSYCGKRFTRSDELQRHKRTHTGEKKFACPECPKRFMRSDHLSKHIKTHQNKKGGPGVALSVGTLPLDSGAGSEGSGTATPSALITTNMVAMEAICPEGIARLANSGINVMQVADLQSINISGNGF

With `O=C1OCc2ccccc21`, the result in [1], in [2], in test [3], in [4], in test [5] and in [6] was inactive. For the same molecule, the outcome in [7], in test [8], in [9], in [10], in test [11] and in test [12] was inactive. For the same molecule, the molecule was classed as inactive in test [13], in test [14], in test [15], in test [16], in [17] and in test [18].

One may read the AC50 as the midpoint of the concentration-response curve, whichever way the signal moves. With `C=CC(O)CCCCC` (stereo not given), the result in test [1], in test [2], in test [19], in test [4], in [5] and in [6] was inactive. Besides, the molecule was called inactive in test [7], in test [8], in [9], in test [11], in test [12] and in test [13]. Further, the outcome in [15], in test [16], in test [17] and in test [18] was inactive. The AC50 in test [20] was 26.9 µM (active); in test [10], 58.6 µM (active); in test [14], 100 µM (active).

For `CC(=O)c1ccc(O)cc1`, the molecule was called inactive in test [1], in test [2], in test [3], in [19], in test [4] and in test [5]. Besides, the molecule was classed as inactive in test [20], in test [7], in test [8], in test [9], in test [10] and in test [12]. Also, the outcome in test [13], in test [14], in test [15], in [17] and in test [18] was inactive. The concentration at half-maximal activity (AC50) in [11] was 100 µM (active).

For the molecule `C=C1CC/C=C(\C)CC[C@@H]2[C@@H]1CC2(C)C`, the molecule was called inactive in test [1], in test [19], in test [4], in [5], in test [20] and in [6]. The call in test [7], in test [8], in test [9], in test [10], in test [13] and in test [14] was inactive. Moreover, the outcome in test [15], in [16] and in test [18] was inactive. For the same molecule, the AC50 in [2] is 81.9 µM (active); in [11], 26.6 µM (active).

For `CCCCCCC(O)CCOC(C)=O` (stereo not given), the outcome in test [1], in test [2], in [19], in [4], in [5] and in test [20] was inactive. The outcome in [6], in test [7], in test [8], in test [12], in test [13] and in test [14] was inactive. The call in test [15], in test [16], in test [17] and in test [18] was inactive. For the same molecule, the half-maximal activity concentration (AC50) in test [11] was 18.6 µM (active).

As for `CC(=O)c1ccc2ccccc2c1`, the outcome in test [1], in test [2], in test [3], in test [19], in [4] and in test [5] was inactive. Moreover, the molecule was classed as inactive in test [6], in [7], in test [8], in test [9], in test [10] and in test [11]. Moreover, the result in test [12], in test [13], in test [14], in test [15], in test [16] and in [17] was inactive. For the same molecule, the call in test [18] was inactive.

As for `CN(C)CCC=C1c2ccccc2CCc2ccccc21`, the result in test [1], in [2], in test [3], in test [4], in [5] and in test [6] was inactive. Moreover, the call in test [7], in test [9], in test [10], in [13], in test [14] and in test [16] was inactive. The outcome in test [17] and in [18] was inactive. Further, the AC50 in [8] is 43.2 µM (active); in [11], 13.2 µM (active); in [15], 45.3 µM (active).
